This note sets out measurements from PubChem BioAssay (EPA / NIEHS).

SMILES strings stand for the structures. Some compounds were tested as several samples or in several runs, with calls that do not always agree. The source made the active and inactive calls. Rule for the calls: active = hit-call score of the fitted dose curve at least 0.9, where 1 is the maximum; inactive = score below 0.9.

This experiment is described as follows: ATG_M_19_CIS: Attagene CIS-FACTORIAL HepG2 Assay for M19 Transcription Factor (Internal Marker) (AID 2282939). Conditions: HepG2 Attagene CIS-FACTORIAL M19 internal marker reporter; actives raise or lower the signal. On the procedure: ATG_CIS is a cell-based, multiplexed-readout assay that uses HepG2, a human liver cell line, with measurements taken at 24 hours after chemical dosing in a 24-well plate.ATG_M_19_CIS is one of 52 assay component(s) measured or calculated from the ATG_CIS assay. It is designed to make measurements of mRNA induction, a form of inducible reporter, as detected with fluorescence intensity signals by Reverse transcription polymerase chain reaction (RT-PCR) and Capillary electrophoresis technology.Data from the assay component ATG_M_19_CIS was analyzed into 1 assay endpoint. This assay endpoint, ATG_M_19_CIS, was analyzed with bidirectional fitting relative to DMSO as the negative control and baseline of activity. Using a type of inducible reporter, measures of mRNA for gain or loss-of-signal activity can be used to understand the background control at the transcription factor-level as they relate to the gene . Furthermore, this assay endpoint can be referred to as a secondary readout, because this assay has produced multiple assay endpoints where this one serves a background control function. To generalize the intended target to other relatable targets, this assay endpoint is annotated to the background measurement intended target family, where the subfamily is internal marker.
Human liver HepG2 cells are transiently transfected with multiple reporter transcription units (MRTUs) in 6-well plates using FuGene 6 reagent (Roche; 3 ml FuGene/1 mg DNA). The MRTU constructs are regulated by a cis-regulating element (promoter). […] A major difference between the CIS and TRANS system is that in CIS activities of endogenous TFs are measured, whereas the TRANS assay evaluates changes in activities of exogenous, chimeric NR-Gal4 proteins. […] At the end of 24 hour incubation, total RNA was isolated using TriZol reagent (Invitrogen). The isolated RNA is then reverse-transcribed using oligo(dT) primer and Mo-MLV reverse transcriptase (Invitrogen) with DNAse I (Ambion) treatment for 30 min. The one-tenth of the produced cDNA was amplified by PCR using Taq DNA polymerase (Invitrogen) and two reporter sequence-specific primers. The PCR products were fluorescently labeled by primer extension with 6-arboxyfluorescein (6-FAM) 5'-labeled reporter sequence-specific primer (2 min at 95 C, 20 s at 68 C and 10 min at 72 C) and these products were digested with 5U of HpaI (New England Biolabs) for 2h at 37 C. The fragments were purified using Qiaquick PCR columns (Qiagen), analyzed on an ABI 3130xL genetic analyzer (Applied Biosystems) with peak positions identified by using a set of X-rhodamine (ROX)-labeled MapMarker1000 molecular weight standards (BioVentures). The raw capillary electrophoresis data was processed using Attagraph software (Attagene).
Take `ClC1=C(Cl)[C@]2(Cl)[C@@H]3[C@@H]4C[C@@H]([C@H]5O[C@@H]45)[C@@H]3[C@@]1(Cl)C2(Cl)Cl`: the outcome was inactive.

Take `Cc1ccc(O)c(C)c1`: the outcome was inactive.

With `ClC(Cl)=C(c1ccc(Cl)cc1)c1ccc(Cl)cc1`, the result was inactive and the AC50 is 129 µM (active).

On to `c1ccc(-c2ccccc2)cc1`, for which the molecule was classed as inactive.

Consider `CCOC(=O)C(O)(c1ccc(Cl)cc1)c1ccc(Cl)cc1`, for which the result was inactive.

On to `O=C(O)C(F)(F)C(F)(F)C(F)(F)C(F)(F)C(F)(F)C(F)(F)C(F)(F)C(F)(F)F`, for which the call was inactive.

Take `CCC(=O)O[C@H]1CC[C@H]2[C@@H]3CCC4=CC(=O)CC[C@]4(C)[C@H]3CC[C@]12C`: the outcome was inactive.

For `O=NN(c1ccccc1)c1ccccc1`, the molecule was classed as inactive.

For `CCC(C)(CC)c1cc(NC(=O)c2c(OC)cccc2OC)on1`, the call was inactive.

Take `CC(C)(c1ccccc1)c1ccc(O)cc1`: the molecule was called inactive.

In the case of `c1cc2ccc3cccc4ccc(c1)c2c34`, the call was inactive.

With `Cc1ccccc1CO[C@@H]1C[C@@]2(C(C)C)CC[C@]1(C)O2`, the result was inactive.

Turning to `C[C@]12CCC(=O)C=C1CC[C@@H]1[C@@H]2CC[C@@]2(C)[C@H]1CC[C@]2(C)O`, the molecule was classed as inactive.

Turning to `CCOP(=S)(OCC)SCSC(C)(C)C`, the outcome was inactive.

In the case of `C1CC2OC2CC1C1CO1` (stereo not given), the outcome was inactive.

For `O=C(NC(=O)c1cc(F)c(F)cc1Cl)Nc1cc(F)ccc1N1CCC(C(=O)O)CC1`, the result was inactive.

`Clc1ccc(C(Cl)(Cl)Cl)cc1`: the outcome was inactive.

As for `CN(C)c1nc(=O)n(C2CCCCC2)c(=O)n1C`, the call was inactive.

Turning to `CC1=C2C[C@H]3[C@@H](CC=C4C[C@@H](O)CC[C@@]43C)[C@@H]2CC[C@]12O[C@@H]1C[C@H](C)CN[C@H]1[C@H]2C`, the molecule was called inactive.

For `CC#Cc1cc(C)nc(Nc2ccccc2)n1`, the outcome was inactive.

Turning to `CCC(C)c1cc([N+](=O)[O-])cc([N+](=O)[O-])c1O` (stereo not given), the result was inactive.

Consider `COc1ccc(O)c(C(C)(C)C)c1`, for which the outcome was inactive.

In the case of `C[C@]12CCC(=O)C=C1CC[C@@H]1[C@@H]2CC[C@]2(C)C(=O)CC[C@@H]12`, the molecule was classed as inactive.

As for `N#Cc1ccc(N(CC(N)=O)CC(F)(F)F)cc1C(F)(F)F`, the outcome was inactive.

Consider `O=C(NC(=O)c1c(F)cccc1F)Nc1cc(Cl)c(OC(F)(F)C(F)F)c(Cl)c1`, for which the result was inactive.

As to `ClC1=C(Cl)[C@]2(Cl)[C@@H]3[C@@H](Cl)[C@H]4O[C@H]4[C@@H]3C1(Cl)C2(Cl)Cl`, the AC50 is 179 µM (active).

For the molecule `Oc1c(Cl)c(Cl)c(Cl)c(Cl)c1Cl`, the result was inactive.

As to `Cc1ccccc1O`, the result was inactive.

On to `CC(C)C(=O)OCC(C)(C)C(OC(=O)C(C)C)C(C)C` (stereo not given), for which the outcome was inactive.

As to `ClC1=C(Cl)[C@]2(Cl)[C@@H]3[C@H]4C[C@H]([C@@H]5O[C@H]45)[C@@H]3[C@@]1(Cl)C2(Cl)Cl`, the molecule was called inactive.

For `O=C(N[C@H]1CN2CCC1CC2)c1cc2ccoc2cn1`, the molecule was called inactive.

With `Nn1cnnc1`, the call was inactive.

Turning to `Cc1cc2c3c(c1)C(c1ccccc1)=N[C@@H](NC(=O)c1ccncc1)C(=O)N3CC2`, the call was inactive.

As for `CCC(C)(c1ccc(O)cc1)c1ccc(O)cc1`, the molecule was called inactive.

As for `Clc1ccc(Cl)cc1`, the result was inactive.

With `O=S(=O)(O)C(F)(F)C(F)(F)C(F)(F)C(F)(F)F`, the call was inactive.

On to `CC(c1ccc(O)cc1)(c1ccc(O)cc1)c1ccc(O)cc1`, for which the call was inactive.

As for `CCNc1nc(NC(C)C)nc(SC)n1`, the molecule was called inactive.

Consider `CC(C)(O)C(=O)Nc1ccc([N+](=O)[O-])c(C(F)(F)F)c1`, for which the molecule was classed as inactive.
